D1 PAM: Potentiators of Human D1 Dopamine Receptor: qHTS; D(1A) dopamine receptor (Homo sapiens), P21728; AID 504651, 2011; 360,000 compounds, 0.036% hits; HEK293 TREx D1 cells, calcium flux, dopamine EC20 potentiation; potentiation, % at 10 µM; in the data active = potentiation above about 30%; also: 0% is about no effect
D1 antagonist: Antagonist of Human D 1 Dopamine Receptor: qHTS; HEK293 TREx D1 cells, calcium flux, dopamine EC80; active compounds read low; D(1A) dopamine receptor (Homo sapiens), P21728; activity change, negative = inhibition, % at 10 µM; AID 504652, 2011; 360,000 compounds, 3.2% hits; in the data active = activity change below about -30%; also: % is scaled to controls: 0 for no effect and ±100 for the full control effect
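HEK293 T-REx cells expressing inducible, force-coupled D1 receptor; no-wash Ca dye, 30–90 min RT. Cmpd → 180 s read at 1 Hz → EC80 DA → 180 s read.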
USP2a block: qHTS Assay for Inhibitors of Ubiquitin-specific Protease USP2a Using CHOP2 as the Reporter; Ubiquitin carboxyl-terminal hydrolase 2 (Homo sapiens), O75604; USP2 core, Ub-CHOP2 coupled fluorogenic reporter, 485/531; Potency, µM (series often up to 38.3 µM), without a hit: top-dose activity change, negative = inhibition, most hits filed as inhibitors; 330,000 compounds, 0.01% hits; AID 463254, 2010;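 also: potency is read from the fitted curve at half-maximal effect; plate controls were DMSO wells for no effect and full inhibition by NEM control for full effect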
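Cell-free coupled assay: 10nM USP2 core preincubated 30min RT with compound in Tris-HCl pH 8.0/CaCl2/CHAPS buffer, then 25nM Ub-CHOP2 and 25nM reporter substrate; fluorescence (Ex 485/Em 531) read after 60min RT, normalized to NEM inhibition, concentration-response curves fitted.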
Eya2 inh: qHTS Assay for Inhibitors of the Phosphatase Activity of Eya2. Protein phosphatase EYA2 (Homo sapiens), O00167. recombinant Eya2, OMFP fluorescence dephosphorylation (OMFP is methylfluorescein phosphate). Potency, µM (highest dose often 76.9 µM), for inactives: at the top dose activity, negative = inhibition, most hits filed as inhibitors. 330,000 compounds, 0.006% hits; also: potency is read from the fitted curve at half-maximal effect; % is scaled to controls: 0 for no effect and ±100 for the full control effect
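Eya2 (0.2 uM) preincubated 10 min at ambient with compound, then OMFP substrate added at 50 uM; 10 min reaction in 50 mM HEPES pH 7.5, 50 mM NaCl, 5 uM MgCl2, 0.05% BSA, 1 mM DTT. Fluorescence read at Ex 485/Em 525 nm.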
D1 agonist: Allosteric Agonists of the Human D1 Dopamine Receptor: qHTS; D(1A) dopamine receptor (Homo sapiens), P21728; HEK293 T-REx D1 cells, calcium flux, agonist mode; activation, % at 2 µM; 360,000 compounds, 1% hits; AID 504660, 2011; in the data active = activation above about 30%; also: 0% is about no effect
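Agonism was scored from calcium flux recorded over 180 s (1 read/s) after pintool compound addition, following a 10-cycle baseline. Cells were inducible force-coupled HEK293 TREx D1, plated overnight at 30 C and loaded with no-wash calcium dye.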
GALK inh: qHTS Assay for Inhibitors of Human Galactokinase (GALK); P51570; Purified GALK, Kinase-Glo residual ATP luminescence; Potency, µM (top dose mostly 57.5 µM), without a hit: at the top dose activity change, negative = inhibition, hits mostly inhibitors; 270,000 compounds, 0.007% hits; also: potency is read from the fitted curve at half-maximal effect; % is scaled to controls: 0 for no effect and ±100 for the full control effect
Target sequence (P51570 whole entry, looked up): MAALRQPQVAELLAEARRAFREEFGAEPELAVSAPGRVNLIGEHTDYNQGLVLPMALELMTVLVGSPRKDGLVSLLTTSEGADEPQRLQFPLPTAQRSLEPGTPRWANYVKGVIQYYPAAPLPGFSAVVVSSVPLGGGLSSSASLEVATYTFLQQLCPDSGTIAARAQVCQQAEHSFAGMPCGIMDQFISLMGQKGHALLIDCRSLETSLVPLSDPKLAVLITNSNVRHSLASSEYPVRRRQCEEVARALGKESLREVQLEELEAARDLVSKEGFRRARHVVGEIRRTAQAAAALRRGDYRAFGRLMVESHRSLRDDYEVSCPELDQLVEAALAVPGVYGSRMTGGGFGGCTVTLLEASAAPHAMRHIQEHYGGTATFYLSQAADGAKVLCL
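Compounds were pin-transferred into ATP buffer (35 uM final), then GALK plus galactose (5 nM, 100 uM final) was added. After 1 h at room temperature, Kinase-Glo Plus was added and luminescence read after 10 min.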
The depositor's hits bear a star; u = inconclusive; x = no result given. Rows were chosen to be rich in hits. Some 3.9% of all compounds tested hit in one or more screens of this group. Unless noted, calls follow the shape of the dose curve; as a rule, active = well fitted inhibition curve with a large enough effect; inconclusive = small, poorly fitted or top-dose-only effect, or effect the other way; inactive = flat fitted curve, though single readings scatter.

SMILES | D1 PAM | D1 antagonist | USP2a block | Eya2 inh | D1 agonist | GALK inh
O=C1Nc2ccccc2N(O)N1c1ccc(S(=O)(=O)Nc2ccccn2)cc1 | -2 | -50* | 0% | 5% | 0 | -2%
Cc1c(C(=O)Nc2ccc(F)c(Cl)c2)oc2ccc(S(=O)(=O)N(C)C3CCCCC3)cc12 | -2 | -21 | x | x | 2 | x
O=[S+]([O-])(c1ccc2c(c1)OCCO2)N1CCN([S+](=O)([O-])c2c(F)cc(Br)cc2F)CC1 | 4 | 10 | x | x | 2 | x
Cc1ccc(NC(=O)c2sc3nc[nH]c(=O)c3c2C)c(C)c1 | -12 | -48* | 2% | 0% | 8 | -3%
CCCCCC(=O)N/N=C/c1cccs1 | 1 | -47* | -4% | -14% | -1 | 0%
CCc1ccc2occ(CC(=O)Nc3c(C(=O)c4ccc(C)cc4)oc4ccccc34)c2c1 | -1 | -9 | x | x | -1 | x
O=C1OC(C(=O)Nc2cc(C(F)(F)F)ccc2Cl)Cc2ccccc21 (stereo not drawn) | 8 | -18 | x | x | -1 | x
OCCNCc1cc(Br)ccc1OCc1ccc(Cl)cc1 | -4 | 2 | -1% | -2% | 12 | 0%
CCOC(=O)c1ccc2c(c1)nc(SCC(=O)c1ccco1)n2CC | -2 | -34* | -1% | -18% | 0 | 6%
CCc1c(C)nc(SCC(=O)Nc2nc(-c3ccc(OC)cc3)cs2)[nH]c1=O | -2 | -33* | -1% | -6% | 9 | -3%
COc1ccc(-n2ncc3c(Nc4cccc(C)c4)ncnc32)cc1 | 6 | -1 | 1% | 9% | 0 | -2%
Cn1c(-c2ccccc2)cnc1NCc1ccccc1O | -1 | 2 | x | x | -1 | x
CN1/C(=C\C(=S)NC(=O)c2cccc(Br)c2)C(C)(C)c2ccccc21 | -6 | -69* | 1% | -5% | 3 | 0%
Cc1cnc(C(=O)OCC(=O)c2ccc(F)cc2)cn1 | 1 | -10 | 1% | 9% | 2 | -3%
COc1ccc(OC)c(C(=O)NC(CC(N)=O)c2ccc(NCCOc3ccccc3)c([N+](=O)[O-])c2)c1 (stereo not drawn) | -2 | -2 | 0% | -8% | 1 | x
COCCn1c(SCC(=O)c2c[nH]c3ccccc23)nc2cc(C(=O)NCC(C)C)ccc2c1=O | -2 | 3 | x | x | 1 | x
COCCCn1cc(C(=O)c2cc(Br)ccc2O)cc(C#N)c1=O | -4 | -8 | 3% | -7% | 6 | -3%
Cc1cccc(-c2nc3c(cnn3-c3ccccc3)c(=O)n2-c2ccc(Br)cc2)c1 | -2 | -11 | x | x | 27 | x
CCc1nc2sc3c(N4CCCCC4)ncnc3c2c2c1CCCC2 | -2 | 8 | x | x | 3 | x
CCC(=O)c1ccccc1OCCN1CCN(Cc2ccccc2)CC1 | 3 | -17 | -8% | 4% | 3 | 2%
S=C(Nc1ccc2c(c1)OCO2)NC1CCN(Cc2ccccc2)CC1 | -12 | -38* | 0% | -1% | 9 | 2%
OCCCc1nc2n(n1)C(c1cccs1)C=C(c1ccccc1)N2 (stereo not drawn) | x | 1 | u | u | 34* | 1%
CCCCCCCn1c(=O)c(C(=O)OC)c(N)c2ccccc21 | -9 | -16 | -1% | -20% | 42* | -3%
Cc1cc(Nc2cccc(Cl)c2)c2ccccc2n1 | -10 | -65* | 0% | -1% | 17 | -3%
O=C(COC(=O)C1=COCCO1)NCc1ccc(F)cc1 | 2 | 6 | 0% | -2% | 3 | -5%

Assay outcomes (PubChem)
